Experimental data reported in PubChem BioAssay (Tox21).
Several values for one entry are separate records, joined by “and”; a condition that tells them apart may be missing. Equal entries are not always repeated. Records with an inconclusive call do not appear. Where a structure was tested more than once in an assay, its records may differ in their call. Activity calls are given as the source filed them. Unless noted, calls follow the shape of the dose curve; as a rule, active = well fitted curve in the direction sought with a large enough effect in the repeat runs; inconclusive = weak or mixed curves; inactive = no such curve, though single readings can be large; an effect the other way counts as inactive or inconclusive.

Tests used:
[1] = qHTS assay to identify small molecule antagonists of the thyroid receptor (TR) signaling pathway - cell viability counter screen (AID 743064); details: GH3.TRE-Luc viability, CellTiter-Fluor, 24 h; series mostly up to 70.3 µM; also: nearly all actives have a fitted effect of over 50% in size; also: potency is read from the fitted curve at half-maximal effect
In short: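 Compounds were tested on GH3.TRE-Luc cells in the presence of T3 at 1 nM final. Following 23.5 h at 37 °C, cell viability was quantified by CellTiter-Fluor.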

[2] = qHTS assay to identify small molecule antagonists of the thyroid receptor (TR) signaling pathway (AID 743065); details: GH3.TRE-Luc, T3-stimulated luciferase inhibition, 23.5 h; series mostly up to 70.3 µM; also: nearly all actives have a fitted effect of over 55% in size; also: potency is read from the fitted curve at half-maximal effect
In short: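 Antagonism measured as loss of luciferase signal in GH3 cells stably carrying a TRE-luciferase reporter, co-treated with compound and T3 (1 nM final) for 23.5 h at 37 C. Viability was read in the same well by CellTiter-Fluor.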

[3] = system: thyroid hormone receptor (rat, GH3 cells); test: qHTS assay to identify small molecule agonists of the thyroid receptor (TR) signaling pathway (AID 743066; calls by dose curve); details: GH3.TRE-Luc cells, TR agonist luciferase, 24 h; series mostly up to 83.9 µM
[4] = qHTS assay to identify small molecule antagonists of the estrogen receptor alpha (ER-alpha) signaling pathway - cell viability counter screen (AID 743074; calls by dose curve;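 also: HEK293 cells carrying ER-alpha-UAS-bla reporter stimulated with 17beta-estradiol; nearly all actives have a fitted effect of over 45% in size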; also: potency is read from the fitted curve at half-maximal effect); details: ERalpha-bla HEK293 viability, CellTiter-Glo luminescence, 18 h; series mostly up to 69.4 µM
[5] = qHTS assay to identify small molecule antagonists of the estrogen receptor alpha (ER-alpha) signaling pathway using the BG1 cell line (AID 743080; calls by dose curve;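 also: BG1 cells stimulated with 17beta-estradiol alongside compound; nearly all actives have a fitted effect of over 25% in size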); details: BG1Luc4E2 ERE-luciferase antagonist mode, luminescence; series mostly up to 70.3 µM
In short: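 After 5 days in phenol-red-free 10% charcoal-stripped FBS medium, BG1-Luc-4E2 cells were seeded, left 24 h at 37 C, co-treated with compounds and 17beta-estradiol for 21.5 h, then assayed for viability and luciferase.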

[6] = qHTS assay to identify small molecule antagonists of the estrogen receptor alpha (ER-alpha) signaling pathway using the BG1 cell line - cell viability counter screen (AID 743081); details: BG1Luc4E2 viability, CellTiter-Fluor, 22 h; series mostly up to 70.3 µM;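 also: compound given together with 17beta-estradiol as the ER stimulus; nearly all actives have a fitted effect of over 45% in size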
Aromatase (Homo sapiens) = Aromatase (Homo sapiens) (UniProt P11511); test: qHTS assay to identify aromatase inhibitors (AID 743083); details: MCF-7 aro ERE, testosterone-driven ERE luciferase, 24 h; series mostly up to 70.3 µM; also: nearly all actives have a fitted effect of over 55% in size; also: potency is read from the fitted curve at half-maximal effect
[7] = target: Estrogen receptor (Homo sapiens) (UniProt P03372); test: qHTS assay to identify small molecule agonists of the estrogen receptor alpha (ER-alpha) signaling pathway (AID 743075; calls by dose curve;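 also: HEK293 GripTite cells with ER-alpha and UAS-driven beta-lactamase reporter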); details: HEK293 ER-alpha-UAS-bla, beta-lactamase FRET ratio, 18 h; series mostly up to 70.1 µM
[8] = target: Estrogen receptor (Homo sapiens) (UniProt P03372); test: qHTS assay to identify small molecule agonists of the estrogen receptor alpha (ER-alpha) signaling pathway using the BG1 cell line (AID 743079); details: BG1Luc4E2 cells, ERE-luciferase agonist, 22 h; series mostly up to 70.3 µM; also: nearly all actives have a fitted effect of over 20% in size

Measured: Potency

Sequence of Estrogen receptor (Homo sapiens) (P03372 whole entry, looked up): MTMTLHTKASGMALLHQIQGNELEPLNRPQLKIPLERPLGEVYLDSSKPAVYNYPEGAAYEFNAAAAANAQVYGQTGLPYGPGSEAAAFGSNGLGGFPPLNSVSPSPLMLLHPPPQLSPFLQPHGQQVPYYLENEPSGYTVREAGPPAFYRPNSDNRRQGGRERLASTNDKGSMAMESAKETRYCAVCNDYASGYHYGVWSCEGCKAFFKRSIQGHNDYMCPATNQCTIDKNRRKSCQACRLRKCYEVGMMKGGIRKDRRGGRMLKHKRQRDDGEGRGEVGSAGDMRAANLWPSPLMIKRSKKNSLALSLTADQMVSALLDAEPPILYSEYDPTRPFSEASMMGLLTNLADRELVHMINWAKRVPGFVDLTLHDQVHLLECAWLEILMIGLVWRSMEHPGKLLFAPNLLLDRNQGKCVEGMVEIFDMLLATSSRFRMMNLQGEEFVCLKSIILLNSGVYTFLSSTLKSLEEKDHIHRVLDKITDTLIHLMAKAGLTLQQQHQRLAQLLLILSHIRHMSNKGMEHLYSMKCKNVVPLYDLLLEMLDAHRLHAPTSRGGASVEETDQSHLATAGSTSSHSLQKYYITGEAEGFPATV
Sequence of Aromatase (Homo sapiens) (P11511 whole entry, looked up): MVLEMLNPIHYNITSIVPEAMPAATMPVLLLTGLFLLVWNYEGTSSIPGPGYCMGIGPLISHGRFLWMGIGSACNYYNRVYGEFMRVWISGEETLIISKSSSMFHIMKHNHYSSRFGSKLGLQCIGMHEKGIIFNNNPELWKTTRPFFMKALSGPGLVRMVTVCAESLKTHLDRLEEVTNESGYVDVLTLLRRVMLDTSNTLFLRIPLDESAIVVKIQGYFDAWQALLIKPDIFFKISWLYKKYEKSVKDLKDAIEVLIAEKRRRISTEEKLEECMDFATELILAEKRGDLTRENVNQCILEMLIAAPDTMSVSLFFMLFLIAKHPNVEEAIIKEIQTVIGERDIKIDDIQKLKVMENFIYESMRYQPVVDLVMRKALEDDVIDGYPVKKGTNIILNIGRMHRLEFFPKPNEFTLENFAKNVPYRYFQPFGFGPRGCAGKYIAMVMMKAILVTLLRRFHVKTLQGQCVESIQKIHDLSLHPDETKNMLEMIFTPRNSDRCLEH

NC(=O)CC[C@@H]1NC(=O)[C@H](Cc2ccccc2)NC(=O)[C@H](Cc2ccc(O)cc2)NC(=O)[C@@H](N)CSSC[C@@H](C(=O)N2CCC[C@H]2C(=O)N[C@@H](CCCN=C(N)N)C(=O)NCC(N)=O)NC(=O)[C@H](CC(N)=O)NC1=O
not listed: [7] | [8]
inactive: all other assays above

Oc1ccc(Cl)c2c1CCC2
inactive: all assays above

CCSCC
inactive: all assays above

CC(C)C[C@H](NC(=O)[C@@H](COC(C)(C)C)NC(=O)[C@H](Cc1ccc(O)cc1)NC(=O)[C@H](CO)NC(=O)[C@H](Cc1c[nH]c2ccccc12)NC(=O)[C@H](Cc1cnc[nH]1)NC(=O)[C@@H]1CCC(=O)N1)C(=O)N[C@@H](CCCN=C(N)N)C(=O)N1CCC[C@H]1C(=O)NNC(N)=O
not listed: [7] | [8]
inactive: all other assays above

NCC1CCC(C(=O)O)CC1 (stereo not drawn)
inactive: all assays above

O=C1OC(O)C(C(Cl)Cl)=C1Cl (stereo not drawn)
active: [1] 31.6 µM | [2] 22.4 µM
not listed: Aromatase (Homo sapiens) | [7]
inactive: all other assays above

C[C@@H]1C[C@H]2[C@@H]3C[C@H](F)C4=CC(=O)C=C[C@]4(C)[C@@]3(Cl)[C@@H](O)C[C@]2(C)[C@H]1C(=O)COC(=O)C(C)(C)C
not listed: [5]
inactive: all other assays above

c1ccc2cc3c4ccccc4c4ccccc4c3cc2c1
inactive: [1] | [2] | [3] | [4] | [6]

NS(=O)(=O)c1cc(Cl)c(Cl)c(S(N)(=O)=O)c1
not listed: [5] | [7] | [8]
inactive: all other assays above

Cc1c(N)nc([C@H](CC(N)=O)NC[C@H](N)C(N)=O)nc1C(=O)N[C@H](C(=O)N[C@H](C)[C@@H](O)[C@H](C)C(=O)N[C@H](C(=O)NCCc1nc(-c2nc(C(=O)NCCCCN=C(N)N)cs2)cs1)[C@@H](C)O)[C@@H](O[C@@H]1O[C@@H](CO)[C@@H](O)[C@H](O)[C@@H]1O[C@H]1O[C@H](CO)[C@@H](O)[C@H](OC(N)=O)[C@@H]1O)c1cnc[nH]1
inactive and 4.22 µM (active): [1]
active: [2] 3.76 µM and 841 nM
not listed: [5]
inactive: all other assays above

CCN(CC)C(=O)[C@]1(c2ccccc2)C[C@@H]1CN
inactive: [1] | [2] | [3] | [4] | [6]

Cc1cnc(C(=O)O)c[n+]1[O-]
inactive: all assays above

COc1ccc([C@@H]2CC(=O)c3c(O)cc(O[C@@H]4O[C@H](CO[C@@H]5O[C@@H](C)[C@H](O)[C@@H](O)[C@H]5O)[C@@H](O)[C@H](O)[C@H]4O)cc3O2)cc1O
not listed: [6]
inactive: all other assays above

O=C1C2CC3CC1CC(O)(C3)C2
inactive: all assays above

CCCCCCCCCC[N+](C)(CCCCCCCCCC)CCC[Si](OC)(OC)OC
active: [1] 21.7 µM | [2] 21.7 µM | [4] 49 µM | Aromatase (Homo sapiens) 61.1 µM
not listed: [7]
inactive: all other assays above

C[C@H](NCCc1ccc(O)cc1)[C@H](O)c1ccc(O)cc1
inactive: all assays above

NC(=S)NS(=O)(=O)c1ccc(N)cc1
inactive: [1] | [2] | [3] | [4] | Aromatase (Homo sapiens)

C=C1C(CCl)(CCl)C2(Cl)C(Cl)C(Cl)C1(Cl)C2(Cl)Cl (stereo not drawn)
inactive: [3] | [6]
active: [1] 5.96 µM and 67.8 µM | [2] 5.31 µM and 48 µM | [4] 23.9 µM | Aromatase (Homo sapiens) 29.8 µM and 60.4 µM

CC(CNC(=O)c1cccnc1)NC(=O)c1cccnc1 (stereo not drawn)
not listed: [5] | [7] | [8]
inactive: all other assays above

CCCCCCOC(=O)c1cccnc1
not listed: [4]
inactive: all other assays above

O=c1[nH]c(=O)n([C@H]2C[C@H](O)[C@@H](CO)O2)cc1/C=C/Br
not listed: [5] | [7] | [8]
inactive: all other assays above

CCCCCN=C(N)N/N=C/c1c[nH]c2ccc(OC)cc12
not listed: [5] | [7] | [8]
inactive: all other assays above

CC(=O)OCC1=C(C(=O)O)N2C(=O)[C@@H](NC(=O)Cc3ccccc3)[C@H]2SC1
not listed: [5] | [7] | [8]
inactive: all other assays above

CC1CCCCN1CCCOC(=O)c1ccccc1 (stereo not drawn)
not listed: [5] | [7] | [8]
inactive: all other assays above

NCC[C@H](O)C(=O)N[C@@H]1C[C@H](N)[C@@H](O[C@H]2O[C@H](CN)CC[C@H]2N)[C@H](O)[C@H]1O[C@H]1O[C@H](CO)[C@@H](O)[C@H](N)[C@H]1O
not listed: [5] | [7] | [8]
inactive: all other assays above
